We go through 69 molecules from PubChem BioAssay AID485313 (National Center for Advancing Translational Sciences (NCATS), 2010).

Out of some 320,000 compounds screened, about 7,600 (2.4%) were called active. Entries that show only a call come without a potency. Roughly 3% stayed inconclusive and do not appear here. The sample holds actives, similar compounds and a random draw of the others, so the mix is not that of the screen. Calls come from the whole dose curve; as a rule, active = well fitted activation curve with a large enough effect; inconclusive = small, poorly fitted or top-dose-only effect; inactive = no such curve, though single readings can be large or run the other way.
Potency is the fitted concentration of half-maximal effect.

The test can be described thus: qHTS Assay for NPC1 Promoter Activators.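 For activation: reporter is driven by a mutant NPC1 promoter.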 Note: nearly all actives have a fitted effect of over 60% in size. As to conditions: Huh7 NPC1 promoter luciferase reporter, 24 h; series mostly up to 9.22 µM. The method in brief:
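Compounds in DMSO were transferred onto Huh7 NPC1-luciferase reporter cells pre-incubated 2 h; after 24 h at 37 °C, Amplite reagent was dispensed and luminescence recorded 10 min later.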
Consider `CCOC(=O)c1ccc(NC2Nc3cc(C)nn3S2)cc1` (centres undefined), for which the Potency entry was “inactive”.

Take `COc1ccc(NS(=O)(=O)c2ccc3oc(SCC(N)=O)nc3c2)cc1`: the Potency result is “inactive”.

On to `CS(=O)(=O)c1ccc2nc(NC(=O)c3ccc(Cl)nc3)sc2c1`, for which the Potency result was “inactive”.

Take `CCOc1ccc(NC(=O)COC(=O)C2CCC(=O)N2)c([N+](=O)[O-])c1` (centres undefined): the Potency entry is “inactive”.

Regarding `O=C(CCc1ccccc1Cl)Nc1ccc(S(=O)(=O)Nc2nccs2)cc1`, the Potency result is “inactive”.

Regarding `CCCNC(=O)c1c(Cl)cnn1-c1ccc(C)cc1`, the Potency was 2.51 µM (active).

On to `CN1CCC(N(C)S(=O)(=O)c2ccc(NC(=O)c3cccc(C#N)c3)cc2)CC1`, for which the Potency result is “inactive”.

On to `OCCCN1c2ccccc2Nc2nnc(-c3ccccc3)cc21`, for which the Potency was 2.24 µM (active).

On to `O=C(c1ccccc1)N1CCN(C(=O)N2CCCCC2)CC1`, for which the Potency result was “inactive”.

Turning to `Clc1ccc(-c2ncc3ccccn23)c(Cl)c1`, the Potency entry was “inactive”.

Regarding `O=C(CSC(=S)N1CCOCC1)c1ccccc1`, the Potency was 0.501 µM (active).

Regarding `Cc1ccc(NC(=O)C(C)Sc2nnc(C3CC3)n2C2CC2)cc1S(=O)(=O)N1CCOCC1` (centres undefined), the Potency result is “inactive”.

On to `CCOC(=O)c1sc(N)c(C#N)c1COC(=O)C1=COCCO1`, for which the Potency entry is “inactive”.

As for `CC(=O)c1cc2c(cc1N)OCO2`, the Potency result is “inactive”.

Regarding `COc1ccccc1N1CCN(CC(=O)Nc2ccnn2C2CCCC2)CC1`, the Potency entry was “inactive”.

`O=C(NCc1ccccc1CN1CCCC1)C1CCN(S(=O)(=O)c2ccc(Cl)cc2)CC1`: the Potency entry is “inactive”.

Take `COc1ccc(C(C)(C)C)cc1NC(=O)CCN1C(=O)C2CCCCC2C1=O` (centres undefined): the Potency entry is “inactive”.

Consider `O=C(Nc1ccccc1N1CCCCC1)c1ccc2nccnc2c1`, for which the Potency entry is “inactive”.

With `Cc1ccc(C(=O)NNC2=Nc3cc([N+](=O)[O-])ccc3OC2)cc1`, the Potency result was “inactive”.

Consider `O=C(NC1=NCCS1)c1ccc(Cl)s1`, for which the Potency was 2.51 µM (active).

Turning to `O=C(NC(=S)NC1CCCCC1)c1ccc(Cl)cc1`, the Potency result was “inactive”.

As for `CSc1nnc2ccc(-c3ccc(C)cc3)nn12`, the Potency result is “inactive”.

Consider `COc1ccc(C(=O)O/N=C(\N)c2ccccn2)cc1[N+](=O)[O-]`, for which the Potency was 2.51 µM (active).

For the molecule `CC(C(=O)N1CCc2ccccc21)N(C)CC(=O)Nc1ccc(F)cc1` (centres undefined), the Potency entry was “inactive”.

Regarding `Cc1nn(Cc2ccccc2)c(C)c1C(=O)NCCCN1CCCC1=O`, the Potency result is “inactive”.

As to `CC(C)CC(=O)N/C(N)=N/c1nc2ccccc2s1`, the Potency was 0.501 µM (active).

For `COc1ccccc1-c1nn(Cc2ccccc2)cc1C(=O)N1CCN(c2ncccn2)CC1`, the Potency result is “inactive”.

Regarding `COc1cccc(NC(=O)CN(C)C(=O)CSC(=S)N2CCCC2)c1`, the Potency result is “inactive”.

As to `COc1cccc(-n2c(SCC(=O)NC3CCS(=O)(=O)C3)nc3ccccc3c2=O)c1` (centres undefined), the Potency result is “inactive”.

In the case of `CCCC(=O)Nc1ccc2c(c1)nc(CCNC(=O)c1ccco1)n2C`, the Potency entry is “inactive”.

As to `CC(=O)Nc1ccc(NC(=O)COC(=O)c2ccccc2C(=O)c2ccccc2)cc1`, the Potency result was “inactive”.

With `c1ccc(-c2noc(-c3cccs3)n2)nc1`, the Potency is 0.398 µM (active).

Consider `Cn1c(NC(=O)c2ccccc2)nc2ccccc21`, for which the Potency was 2.82 µM (active).

Consider `Cc1ccccc1NC(=O)C1CCN(C(=O)NC2CCCCC2)CC1`, for which the Potency entry is “inactive”.

On to `O=c1oc2ccc(C#CC3(O)CCCCC3)cc2cc1-n1cc(-c2ccsc2)nn1`, for which the Potency result was “inactive”.

`Cc1ccc(C(=O)OCC(=O)NCc2cc(C)c(O)c(C)c2)cc1S(=O)(=O)N1CCCCC1`: the Potency result was “inactive”.

On to `CCN(CC(=O)NCc1ccc(Cl)cc1)C(=O)c1c(C)noc1C`, for which the Potency entry is “inactive”.

As for `CN(CCOc1ccccc1)C(=O)c1cc(-c2ccco2)nc2ccccc12`, the Potency entry was “inactive”.

In the case of `O=S(=O)(c1ccc(SCc2ccc(Br)cc2)nc1)N1CCOCC1`, the Potency entry was “inactive”.

Turning to `CC(=O)NC12CC3CC(C1)CC(C(=O)N1CCN(C(=O)c4ccco4)CC1)(C3)C2`, the Potency result was “inactive”.

Take `CCOCc1c(C(=O)N2CCN(Cc3ccc(Br)s3)CC2)oc2ccccc12`: the Potency entry was “inactive”.

Consider `CC(C)n1ncc2c(C(=O)Nc3ccc(CC#N)cc3)cc(C3CC3)nc21`, for which the Potency entry is “inactive”.

In the case of `O=C(CN1CCN(S(=O)(=O)c2ccc(Cl)s2)CC1)N1CCCCC1`, the Potency result is “inactive”.

As for `Cc1cc(C)cc(OCC(=O)Nc2ccc(N3CCOCC3)cc2N2CCOCC2)c1`, the Potency entry was “inactive”.

`CC(=O)c1sc(NC(=O)C2=NN(c3ccccc3)C(=O)CC2)nc1C`: the Potency result is “inactive”.

Consider `CCN1/C(=C/c2ccc3ccc(C)cc3[n+]2CC)Sc2ccccc21`, for which the Potency entry is “inactive”.

Regarding `COc1cc(OC)cc(-c2c(-c3cccs3)c3cc(-c4ccc(OC)nc4)ccc3n2C)c1`, the Potency result was “inactive”.

For the molecule `Cc1ccc2c(c1)C1CN(C)CCC1N2S(=O)(=O)c1cccc(F)c1` (centres undefined), the Potency entry was “inactive”.

Regarding `O=C(c1cc(-c2ccc(F)cc2)on1)N1CCN(c2ccc(F)cc2)CC1`, the Potency entry is “inactive”.

`Cc1noc(C)c1C(=O)NCC1COc2ccccc2O1` (centres undefined): the Potency entry is “inactive”.

For the molecule `O=C(CSc1nc2ccccc2[nH]1)c1cccs1`, the Potency is 1.26 µM (active).

With `CN(C)S(=O)(=O)c1cccc(NC(=O)COc2ccc3ccccc3c2)c1`, the Potency result was “inactive”.

On to `Cc1ccccc1Nc1nc(N)nc(CSc2ccccc2)n1`, for which the Potency was 1.26 µM (active).

Regarding `CCOc1ccc(C(=O)CCC(=O)NC2=NCCS2)cc1`, the Potency result is “inactive”.

Turning to `CC(C)(C)c1csc(NC2=NS(=O)(=O)c3ccccc32)n1`, the Potency was 1.41 µM (active).

Consider `CCc1cccc(NC(=O)COC(=O)c2cc(=O)c3ccccc3o2)c1`, for which the Potency entry was “inactive”.

For `Cc1cccc(/C(N)=N/OC(=O)c2ccccc2Cl)c1`, the Potency is 0.0891 µM (active).

As for `Brc1ccc(CN2CC[C@H]3C=CCc4cccc(c43)C2)cc1`, the Potency result is “inactive”.

For `CN(CC(=O)Nc1cccc(F)c1)C(=O)CC1CCCC1`, the Potency entry was “inactive”.

Regarding `O=C(NCCSc1ccccc1)c1ccco1`, the Potency was 3.16 µM (active).

On to `COc1cc(Cl)ccc1OCc1cc(C(=O)N2CC[C@@H]3CCCC[C@H]3C2)no1`, for which the Potency result is “inactive”.

With `CC(C)[C@@H](C(=O)O)N(Cc1cccc(CN([C@H](C(=O)O)C(C)C)S(C)(=O)=O)c1)S(C)(=O)=O`, the Potency result was “inactive”.

As for `COc1ccc(C2Nc3ccccc3C(=O)N2c2ccc(F)cc2)cc1Cn1nnc2ccccc21` (centres undefined), the Potency result was “inactive”.

`CCc1nnc(NC(=O)c2cc(S(=O)(=O)N3CCCCC3)ccc2C)s1`: the Potency result was “inactive”.

Turning to `COCCN(C(=O)CC1CCCCC1)c1c(N)n(CC(C)C)c(=O)[nH]c1=O`, the Potency entry is “inactive”.

In the case of `CC(C)NC(=O)N1CCN(c2ccncc2S(=O)(=O)N2CCCCC2)CC1`, the Potency result is “inactive”.

As to `Cc1ccc(C)c(NC(=O)c2ccc3nccnc3c2)c1`, the Potency entry is “inactive”.

For the molecule `Cc1ccccc1-c1nc(C#N)c(NCc2ccco2)o1`, the Potency entry was “inactive”.

For `Nc1cccc(CCc2nc3ccccc3[nH]2)c1`, the Potency entry is “inactive”.
